The inhibition is the change of the read-out against control, counted positive when it falls.

This passage reports inhibition results from PubChem BioAssay AID950 (NMMLSC, 2007).

Structures are written as SMILES. About 120 (0.063%) of roughly 190,000 compounds were called active. Shown is part of a subset that was picked to be rich in actives. Unmarked numbers belong to inactive results. Rule as the data show it: active = inhibition above about 40%; inconclusive = no clear call, values can overlap the other calls; inactive = below that.

Chain of Apoptosis regulator Bcl-2 (Homo sapiens) (P10415 whole entry, looked up): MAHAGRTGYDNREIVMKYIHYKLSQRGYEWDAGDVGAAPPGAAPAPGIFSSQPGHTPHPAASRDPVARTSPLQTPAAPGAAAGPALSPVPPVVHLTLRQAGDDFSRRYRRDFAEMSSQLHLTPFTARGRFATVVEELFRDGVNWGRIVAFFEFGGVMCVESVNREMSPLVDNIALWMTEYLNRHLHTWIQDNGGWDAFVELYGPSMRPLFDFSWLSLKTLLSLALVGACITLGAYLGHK

The assay addresses Apoptosis regulator Bcl-2 (Homo sapiens) (UniProt P10415). Briefly: Bcl-2 and Bim peptide interaction disruptors – biochemical, multiplexed, human Bcl-2 family, primary screen (AID 950).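 Also: 0% = no compound wells with probe peptide and 100% = reference peptide inhibitor.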 The settings on record: Bead-based flow cytometry, Bim peptide-Bcl-2 binding; at 10 µM; hits give high values. On the technique in general: A flow cytometer gives signals particle by particle.
Regarding `CCOC(=O)CNC(=O)/C=C/c1c(Cl)cccc1Cl`, the inhibition was 4%.

Consider `C/C(=N\NC(=O)c1cccnc1)c1ccc(-n2ccnc2)cc1`, for which the inhibition is -4%.

Turning to `COc1ccc(/C(C)=N/Nc2cc(C(F)(F)F)ccc2Cl)c(OC)c1`, the inhibition is 2%.

With `O=C(Cc1ccc([N+](=O)[O-])cc1)N/N=C/c1ccco1`, the inhibition was -4%.

Take `O=C(N/N=C/c1ccccn1)c1ccc(S(=O)(=O)N2CCCCCC2)cc1`: the inhibition was 0%.

With `Cc1cc(Cl)c(S(=O)(=O)Nc2ccc3c(c2)OCCO3)cc1OCC(N)=O`, the inhibition was -1%.

Take `CCCC1(C(=O)OC)NC(c2ccco2)C2C(=O)N(C)C(=O)C21` (configuration not stated): the inhibition is -2%.

On to `CCOn1c(=O)c(=O)n(O)c2ccccc21`, for which the inhibition was -1%.

For the compound `C/C(CC(=O)Nc1ccc(C)cc1C)=N\NC(=O)C(C)C`, the inhibition was 0%.

Turning to `c1ccc(Cc2cc[n+](Cc3ccccc3)cc2)cc1`, the inhibition is 0%.

Consider `O=C(COC(=O)Cn1cnc2ccccc21)Nc1cccc2c1C(=O)c1ccccc1C2=O`, for which the inhibition was -1%.

As to `Cc1ccnc(NC(=O)C(C)N2C(=O)c3ccccc3C2=O)c1` (configuration not stated), the inhibition was 0%.

As for `O=C(NCc1ccncc1)C(=O)NCc1ccco1`, the inhibition was -1%.

For `CC12CN(NC(=O)c3ccc(Cl)cc3)C3(C#N)CC1CCC23C` (configuration not stated), the inhibition is 0%.

With `CS(=O)(=O)N(Cc1ccccc1Cl)c1ccc(C(=O)NCc2cccnc2)cc1`, the inhibition is -4%.

As to `COc1cccc(CNC(=O)CCC2CCCN(C(=O)c3cc(C)[nH]n3)C2)c1` (configuration not stated), the inhibition is -4%.

Turning to `C/C(=N\NC(=S)NC(C)C)c1ccc(C(C)(C)C)cc1`, the inhibition is -4%.

As for `O=C(Nc1ccccc1C(=O)N1CCCCCC1)c1ccccc1Cl`, the inhibition was -4%.

On to `Cc1ccc(OC(=O)CCC(=O)Nc2ccc(Br)cc2)cc1`, for which the inhibition is 0%.

On to `Cc1cccc(-c2nc3ccccc3c(=O)n2NC(=O)Cc2ccc(Cl)cc2)c1`, for which the inhibition is -11%.

Consider `Cc1ccc(C(NC(=O)N2CCCC2)C(Cl)(Cl)Cl)cc1F` (configuration not stated), for which the inhibition was -1%.

With `CCN1CCc2nc(NC(=O)c3cc(F)c(F)cc3Cl)sc2C1`, the inhibition was -5%.

Regarding `CCc1ccc(NC(=O)Cn2nc(C)c([N+](=O)[O-])c2C)cc1`, the inhibition was -2%.

With `O=C1CCCC2=C1C(c1cccs1)CC(=O)N2c1ccc(F)cc1` (configuration not stated), the inhibition is 4%.

On to `COc1ccc(C[C@H]2CN3C(=NC[C@H]3C)N2CCNC(=O)CCC2CCCCC2)cc1`, for which the inhibition is 0%.

For the compound `NS(=O)(=O)c1ccc(NC(=O)COC(=O)C2(c3ccc(F)cc3)CCCC2)cc1`, the inhibition is -9%.

Regarding `Cc1ccc(NC(=S)NC(=O)/C=C/c2ccc(Cl)cc2)cc1`, the inhibition is -10%.

In the case of `N/C(=N\OC(=O)c1ccc([N+](=O)[O-])cc1)c1ccccn1`, the inhibition is -3%.

Consider `COC(=O)c1ccc(-n2cnc3ccccc32)nc1`, for which the inhibition is -4%.

As for `Cc1nc2sc3c(c2c(=O)n1NC(=O)CCl)CCCC3`, the inhibition is -3%.

On to `Cc1ccc(C(=O)N2CC(=O)Nc3ccccc32)o1`, for which the inhibition is -6%.

As to `O=C(c1cccc(S(=O)(=O)N2CCCC2)c1)N(Cc1ccco1)C1CCS(=O)(=O)C1` (configuration not stated), the inhibition is -3%.

`CCc1nnc(NC(=O)CSc2nnnn2-c2cccc(C(C)=O)c2)s1`: the inhibition was -2%.

Take `CN(C)c1ccc(/C=N\S(=O)(=O)c2ccccc2)cc1`: the inhibition is 2%.

Regarding `CC(=O)Nc1ccc(OC(=O)COc2ccc(Br)cc2)cc1`, the inhibition was 0%.

`O=C(c1ccc(N2CCOCC2)c([N+](=O)[O-])c1)N1CCN(S(=O)(=O)c2cccs2)CC1`: the inhibition was 0%.

`CCOC(=O)COc1ccc([N+](=O)[O-])cc1`: the inhibition was -1%.

As for `CCN(CC)CCOC(=O)c1ccc(NC(=O)CNC(=O)c2ccccc2)cc1`, the inhibition is -4%.

On to `CCC(=O)Nc1ccc(Nc2nc(Cl)nc(Nc3ccc(NC(=O)CC)cc3)n2)cc1`, for which the inhibition was 0%.

As for `Cc1cccc(NC(=O)CN2C(=O)c3ccccc3C2=O)c1C`, the inhibition was 0%.

Consider `O=C(NCc1ccc(Cl)cc1)NCc1ccc(Cl)cc1`, for which the inhibition is -4%.

As for `O=c1cnnc(Nc2ccccc2)[nH]1`, the inhibition was -1%.

Consider `CCOC(=O)c1[nH]cnc1C(=O)Nc1ccccc1C`, for which the inhibition was 1%.

As for `Nc1nc(SCC(=O)N2CCN(S(=O)(=O)c3ccc(Cl)cc3)CC2)n[nH]1`, the inhibition is -1%.

Consider `CCCCN(C(=O)COc1ccc(NC(C)=O)cc1)C1CCS(=O)(=O)C1` (configuration not stated), for which the inhibition was -3%.

`CC(CC(=O)C1C(C)C=CCC1(C)C)NNC(N)=O` (configuration not stated): the inhibition is -3%.

On to `O=C(NCc1ccccc1)C1=C[C@@H](C2CCCCC2)C[C@@H](OCc2ccc(CO)cc2)O1`, for which the inhibition was -1%.

Regarding `CC(C)(CNC(=O)c1ccc(Cl)c(S(=O)(=O)N2CCc3ccccc3C2)c1)N1CCOCC1`, the inhibition is 0%.

Take `CCOc1ccccc1/C=N/NC(=O)CNC(=O)COc1ccccc1`: the inhibition is 79% (active).

For `C=C1C2C[C@H](O)C(C)(C)[C@@]2(O)[C@H](O)C[C@]23C[C@@](C)(O)[C@H](CC[C@H]12)[C@H]3O` (some centres not stated), the inhibition was 0%.

As to `CCCCCNC(=O)c1cccnc1SCC(=O)Nc1ccccc1OC`, the inhibition was -2%.

For `COCCN(C(=S)Nc1ccccc1OC)C1CCN(C(C)C)CC1`, the inhibition is -1%.

With `COc1ccc2cc(-c3[nH]ncc3CNCCn3nc(C)cc3C)ccc2c1`, the inhibition is -2%.

`COCCCNCCOCCOc1ccc(Cl)cc1Br`: the inhibition was 1%.

Consider `CC1COc2ccccc2N1S(=O)(=O)c1ccccc1` (configuration not stated), for which the inhibition was -1%.

For the compound `O=C(CN1CCN(c2ccc(O)cc2)CC1)Nc1cc(S(=O)(=O)N2CCOCC2)ccc1Cl`, the inhibition is 0%.

Regarding `C#CCOCCOCCOCCNc1nc(N2CCN(C(=O)[C@H](C(C)C)n3cc(CCO)nn3)CC2)nc(N2CCN(C(=O)[C@H](C(C)C)n3cc(CCO)nn3)CC2)n1`, the inhibition is -3%.

For the compound `COC(=O)c1c(NC(=O)CCCC(=O)O)sc2c1CCCCC2`, the inhibition was -3%.

Turning to `Cc1cccc(Nc2nc3c(S(=O)(=O)c4ccccc4)nnn3c3ccccc23)c1C`, the inhibition is 0%.

Take `COc1ccc(NC(=S)NCc2cccs2)c(OC)c1`: the inhibition is -4%.

As for `COc1cc(COCC(O)CN2CCN(Cc3ccc4c(c3)OCO4)CC2)cc(OC)c1OC` (configuration not stated), the inhibition was -1%.

For `CC(=O)Nc1ccc(S(=O)(=O)NC2(C(F)(F)F)C(=O)Nc3c2c(=O)[nH]c(=O)n3Cc2ccccc2)cc1` (configuration not stated), the inhibition was -4%.
